What all share (assay type): functional
The test system of assay [1] is Plasmodium falciparum. As to the kind of experiment: GSK_TCMDC: Inhibition of Plasmodium falciparum 3D7 in whole red blood cells, using parasite LDH activity as an index of growth. Test compounds present at 2uM.
Assay [2] relates to Plasmodium falciparum. As to the kind of experiment: GSK_TCMDC: Inhibition of Plasmodium falciparum Dd2 in whole red blood cells, using parasite LDH activity as an index of growth. Test compounds present at 2uM.
The test system of a further assay is HepG2. As to the kind of experiment: GSK_TCMDC: Percent inhibition of human HepG2 cell line. Test compounds present at 10uM.

For `CN(C)CCCNC(=O)c1ccccc1Sc1ccccc1C#N.Cl`, the Inhibition with Plasmodium falciparum [1] amounted to 89%; with Plasmodium falciparum [2] it was 3%; with HepG2 it was 11%.

With `CC(C)CCn1c(Sc2ccc(C#N)c([N+](=O)[O-])c2)nnc1-c1ccccc1Cl`, the Inhibition in the assay on Plasmodium falciparum [1] is 93%; in the assay with Plasmodium falciparum [2], 38%; in the assay on HepG2, 20%.

For `O=C(Nc1cccnc1)c1cc(-c2cccnc2)nc2ccc(Br)cc12`, the Inhibition in the assay with Plasmodium falciparum [1] was found to be 99%; in the assay on Plasmodium falciparum [2], 60%; in the assay on HepG2, 9%.

As for `CC(C)NCc1ccc(-c2cccc(NC(=O)c3ccc(C#N)cc3)c2)cc1.O=C(O)C(F)(F)F`, the Inhibition worked out at 100% in the assay on Plasmodium falciparum [1], 19% with Plasmodium falciparum [2] and 8% in the assay with HepG2.

In the case of `CCOC(=O)c1nc(-c2cc(Cl)nc(Cl)c2)[nH]c1NC(=S)NCc1ccc(NS(C)(=O)=O)cc1`, the Inhibition with Plasmodium falciparum [1] is 100%; with Plasmodium falciparum [2], 98%; in the assay with HepG2, 0%.

As to `CC(C)C[C@H](NC(=O)c1cc2ccccc2s1)C(=O)N[C@H]1CCN(Cc2ccc(I)c(OC3CCN(C)C3)c2)C1.O=C(O)C(F)(F)F` (stereo not given in full), the Inhibition in the assay on Plasmodium falciparum [1] turned out to be 100%; in the assay with Plasmodium falciparum [2], 95%; in the assay with HepG2, 99%.

As for `CCN(CC)CCN(Cc1ccc(-c2ccc(C(F)(F)F)cc2)cc1)C(=O)Cn1c(SCc2ccc(F)c(F)c2F)nc(=O)c2c1CCC2.O=C(O)C(O)C(O)C(=O)O`, the values for the Inhibition in the assay on Plasmodium falciparum [1], in the assay with Plasmodium falciparum [2] and in the assay on HepG2 were 91%, 96% and 100%, respectively.

For `COC(=O)C(Cc1ccccc1)C(CSCc1ccc(OC)cc1)C(=O)N[C@@H](C(=O)OC(C)(C)C)c1ccc(C(C)(C)C)cc1` (stereo not given in full), the Inhibition was 93% with Plasmodium falciparum [1], 44% in the assay on Plasmodium falciparum [2] and 0% in the assay on HepG2.

As to `Cl.O=c1cc(NCCCNCc2cc3ccc(Br)cc3s2)[nH]c2ccccc12`, the Inhibition was found to be 92% with Plasmodium falciparum [1], 8% in the assay with Plasmodium falciparum [2] and 18% with HepG2.

On to `c1ccc(-c2nnc(-c3ccccn3)nc2NC2CCCCC2)cc1`, for which the Inhibition with Plasmodium falciparum [1] turned out to be 97%; in the assay with Plasmodium falciparum [2], 80%; in the assay with HepG2, 74%.

Regarding `CN1CCN(CCCN(Cc2csc(-c3ccc(CNCc4ccccc4)cc3)n2)C(=O)Nc2ccc3ccccc3c2)CC1.O=C(O)C(F)(F)F`, the values for the Inhibition in the assay with Plasmodium falciparum [1], in the assay with Plasmodium falciparum [2] and in the assay with HepG2 were 94%, 63% and 12%, respectively.

In the case of `COc1ccc(Nc2nc(NN=Cc3cc(Br)c(O)cc3O)nc(Nc3ccc([N+](=O)[O-])cc3)n2)cc1`, the Inhibition is reported as 97% with Plasmodium falciparum [1], 23% in the assay with Plasmodium falciparum [2] and 30% with HepG2.

On to `Nc1c2c(nc3ccccc13)C(=Cc1ccc(O)cc1)CCC2`, for which the Inhibition with Plasmodium falciparum [1] was 99%; in the assay on Plasmodium falciparum [2], 6%; with HepG2, 9%.

Consider `COc1cc2c(cc1S(=O)(=O)c1ccc(NC(=O)c3cccc(C(F)(F)F)c3)cc1)CCN(C)CC2`, for which the Inhibition in the assay on Plasmodium falciparum [1] was 92%; in the assay with Plasmodium falciparum [2], 25%; with HepG2 it was 18%.

For the compound `CC(C)c1cccc(C(NC(=O)[C@H]2Cc3ccccc3CN2C(=O)c2cccc(N3CCOCC3)c2)C2CCCC2)c1` (stereo not given in full), the Inhibition in the assay on Plasmodium falciparum [1] is 94%; in the assay with Plasmodium falciparum [2], 96%; with HepG2, 3%.

Consider `CCc1c(CCNCCc2cccc(CCNCCc3ccc(OC)c(OC)c3CC)c2)ccc(OC)c1OC.Cl`, for which the Inhibition in the assay on Plasmodium falciparum [1] is listed as 81%; with Plasmodium falciparum [2] it was 67%; in the assay on HepG2, 100%.

As for `COc1ccc2ncc(F)c([C@@H](O)CN3CCC(NCc4ccc5c(c4)NCCS5)CC3)c2n1.Cl`, the Inhibition in the assay with Plasmodium falciparum [1] came to 99%; in the assay with Plasmodium falciparum [2], 69%; with HepG2 it was 77%.

For the compound `CCN(c1cc(C)nc(Nc2ccc(Cl)cc2)n1)[C@H]1CCN(Cc2ccccc2)C1`, the Inhibition in the assay with Plasmodium falciparum [1] was determined as 94%; in the assay on Plasmodium falciparum [2] it was 31%; with HepG2 it was 46%.

For the compound `CC(C)CNCc1ccc(-c2ccccc2CNC2CCN(Cc3ccccc3)CC2)cc1.O=C(O)C(F)(F)F`, the Inhibition in the assay on Plasmodium falciparum [1] was found to be 100%; in the assay on Plasmodium falciparum [2] it was 41%; in the assay with HepG2, 28%.

For `COc1ccc(NC(=O)[C@H](C)Nc2cc(C)nc(NCC3CCCCC3)n2)cc1.O=C(O)C(F)(F)F`, the Inhibition in the assay on Plasmodium falciparum [1] is on record as 92%; with Plasmodium falciparum [2] it was 13%; in the assay with HepG2, 12%.

For `CC(=NNC(N)=O)C1=C(O)C(c2ccccc2)N(C2CCCCC2)C1=O` (stereo not given), the Inhibition came out at 93% in the assay on Plasmodium falciparum [1], 96% in the assay on Plasmodium falciparum [2] and 59% with HepG2.

Take `COc1ccc(N(c2nc(-c3cc(Cl)ccc3Cl)cs2)C2CCNC2)cc1.O=C(O)C(F)(F)F` (stereo not given): the figures for the Inhibition in the assay on Plasmodium falciparum [1], with Plasmodium falciparum [2] and in the assay with HepG2 were 95%, 9% and 21%, respectively.

Consider `Cc1cccc2nc(-c3ccc(-c4ccc(CNCCNC(=O)c5ccnn5C)cc4)s3)[nH]c12.O=C(O)C(F)(F)F`, for which the Inhibition with Plasmodium falciparum [1] was determined as 100%; in the assay on Plasmodium falciparum [2], 97%; in the assay on HepG2, 20%.

For `Cc1ccc(C(C)C)cc1CON1C(=N)N=C(N)NC1(C)C.Cl`, the figures for the Inhibition in the assay with Plasmodium falciparum [1], in the assay with Plasmodium falciparum [2] and in the assay with HepG2 were 94%, 92% and 66%, respectively.

Take `COC(=O)c1cc2cccc(NC[C@@H](C)NC[C@H](O)c3cccc(Cl)c3)c2[nH]1`: the Inhibition in the assay with Plasmodium falciparum [1] is on record as 98%; with Plasmodium falciparum [2], 99%; with HepG2, 0%.

Turning to `Cc1cc(NC(=O)c2ccc(S(=O)(=O)N(Cc3ccccc3)C(C)C)cc2)no1`, the Inhibition in the assay on Plasmodium falciparum [1] was 87%; in the assay on Plasmodium falciparum [2], 67%; in the assay with HepG2, 0%.

Turning to `Cc1nc(-c2cccc(NCc3ccccc3)c2)[nH]c1C.Cl`, the Inhibition was determined as 100% in the assay on Plasmodium falciparum [1], 48% in the assay on Plasmodium falciparum [2] and 16% in the assay with HepG2.

For the compound `CN(C)CCN(C)Cc1ccc(-c2ccc(NC(=O)c3cccc(Cl)c3)cc2)cc1.O=C(O)C(F)(F)F`, the Inhibition in the assay with Plasmodium falciparum [1] was 94%; in the assay with Plasmodium falciparum [2], 54%; with HepG2 it was 50%.

Consider `Cc1cc(OCCCN2CCC(NS(=O)(=O)c3cc(Br)c(Cl)s3)CC2)c2ccccc2n1`, for which the Inhibition with Plasmodium falciparum [1] was 95%; in the assay on Plasmodium falciparum [2], 39%; in the assay on HepG2, 5%.

Consider `Cc1cccc(S(=O)(=O)Nc2cccc(CCN3CCC(N4CCCCC4)CC3)c2)c1`, for which the Inhibition is listed as 87% with Plasmodium falciparum [1], 13% in the assay on Plasmodium falciparum [2] and 15% in the assay with HepG2.

Turning to `Cl.c1cc2c3c(cccc3c1)NC(CCCCCCCCC1=Nc3cccc4cccc(c34)N1)=N2`, the Inhibition was 93% with Plasmodium falciparum [1], 6% with Plasmodium falciparum [2] and 14% in the assay on HepG2.

As for `O=C(NCCCCN1CCC(c2ccc3c(c2OCCO)CCCC3)CC1)c1sc(-c2ccc(C(F)(F)F)cc2)nc1CO`, the results for the Inhibition in the assay on Plasmodium falciparum [1], with Plasmodium falciparum [2] and with HepG2 were 95%, 20% and 37%, respectively.

Consider `COc1ccc2nc(C)cc(NCc3cccc4ccccc34)c2c1.Cl`, for which the Inhibition was 100% in the assay with Plasmodium falciparum [1], 72% with Plasmodium falciparum [2] and 28% in the assay with HepG2.

As for `Oc1cc(Nc2ccnc3cc(-c4cccc(CN5CCCCC5)c4)ccc23)c(F)cc1Cl`, the Inhibition in the assay with Plasmodium falciparum [1] amounted to 100%; with Plasmodium falciparum [2], 100%; in the assay with HepG2 it was 21%.

Consider `CCNc1cc(C(=O)N[C@@H](Cc2ccccc2)[C@H](O)CNC(C)(C)Cc2cccc(Cl)c2)cc(N2CCCCS2(=O)=O)c1.Cl`, for which the Inhibition with Plasmodium falciparum [1] stood at 97%; in the assay on Plasmodium falciparum [2], 74%; with HepG2, 17%.
